The values below come from article PMC7862700, “An all-to-all approach to the identification of sequence-specific readers for epigenetic DNA modifications on cytosine”.

Common to all, as to experiment: DAPPL (digital affinity profiling via proximity ligation, sequencing); 10 mM Tris-HCl pH 7.5, 50 mM NaCl, 1 mM DTT, 4% glycerol, room temperature, 30 min; GST-TFs on glutathione beads, 16-mer random dsDNA library, 0.1% formaldehyde crosslink after washing; high values mean tight binding
Holding throughout (conditions): protein: recombinant; tags: N-terminal GST; dsDNA, one strand shown

In one experiment the target is CRX (Homo sapiens, UniProt O43186 1-299). The essentials:
(§1)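 In yeast, human transcription factors were expressed with a GST fusion, then pulled down on glutathione beads and given DNA barcodes. Pooled with a tag-only sample, they were exposed to 200 nmole of a 16-mer random double-stranded DNA library (Tris/NaCl/DTT/glycerol buffer, room temperature, 30 min), washed, crosslinked with 0.1% formaldehyde, proximity-ligated using BsaI/T4 ligase for 1 h at 37 °C, PCR-amplified and read on an Illumina NextSeq500. Each hexamer's frequency of reads for a factor, divided by the matching frequency for the tag-only sample, gives the binding signal.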

The target in another experiment is T1, ETV7 (Homo sapiens, UniProt Q9Y603 1-341).
T1 sequence: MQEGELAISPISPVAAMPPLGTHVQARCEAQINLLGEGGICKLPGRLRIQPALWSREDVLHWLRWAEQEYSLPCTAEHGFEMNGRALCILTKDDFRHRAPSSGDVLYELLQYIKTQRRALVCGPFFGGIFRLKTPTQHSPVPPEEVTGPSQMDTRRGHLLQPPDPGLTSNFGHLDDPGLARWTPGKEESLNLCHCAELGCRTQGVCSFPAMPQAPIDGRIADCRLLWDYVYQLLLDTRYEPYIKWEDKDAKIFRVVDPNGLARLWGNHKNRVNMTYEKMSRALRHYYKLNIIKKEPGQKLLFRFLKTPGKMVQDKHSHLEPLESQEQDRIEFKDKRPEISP
Summed up: as §1

The target in another experiment is T2, ELK3 (Homo sapiens, UniProt P41970 1-407).
T2 sequence: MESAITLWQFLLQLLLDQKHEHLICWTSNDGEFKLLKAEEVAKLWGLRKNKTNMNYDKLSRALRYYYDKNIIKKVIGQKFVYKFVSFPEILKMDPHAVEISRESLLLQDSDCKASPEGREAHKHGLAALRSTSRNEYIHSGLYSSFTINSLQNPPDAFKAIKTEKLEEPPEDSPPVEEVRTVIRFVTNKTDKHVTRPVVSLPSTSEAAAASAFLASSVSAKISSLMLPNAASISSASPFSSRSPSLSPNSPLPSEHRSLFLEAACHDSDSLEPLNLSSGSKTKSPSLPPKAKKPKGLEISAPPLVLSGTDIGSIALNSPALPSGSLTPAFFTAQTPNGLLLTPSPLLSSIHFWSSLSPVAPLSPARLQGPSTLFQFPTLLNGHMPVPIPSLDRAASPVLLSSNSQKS
Summed up: as §1

A further experiment has as its target T3, ERG (Homo sapiens, UniProt P11308 1-479).
T3 sequence: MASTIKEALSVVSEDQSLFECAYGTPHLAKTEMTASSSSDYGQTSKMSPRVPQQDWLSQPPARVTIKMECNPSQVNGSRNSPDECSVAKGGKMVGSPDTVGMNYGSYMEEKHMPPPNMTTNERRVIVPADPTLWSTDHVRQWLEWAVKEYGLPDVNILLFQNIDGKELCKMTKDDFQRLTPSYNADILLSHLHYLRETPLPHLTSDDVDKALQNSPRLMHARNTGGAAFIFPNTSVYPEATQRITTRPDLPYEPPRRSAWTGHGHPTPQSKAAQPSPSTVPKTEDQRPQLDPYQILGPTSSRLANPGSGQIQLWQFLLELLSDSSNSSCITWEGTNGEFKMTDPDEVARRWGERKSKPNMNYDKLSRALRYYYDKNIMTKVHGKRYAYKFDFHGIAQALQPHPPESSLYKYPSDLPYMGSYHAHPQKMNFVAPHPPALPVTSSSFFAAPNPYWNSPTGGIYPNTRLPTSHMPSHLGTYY
The essentials:
as §1

For a further experiment, the target named is T4, FEV (Homo sapiens, UniProt Q99581 1-238).
T4 sequence: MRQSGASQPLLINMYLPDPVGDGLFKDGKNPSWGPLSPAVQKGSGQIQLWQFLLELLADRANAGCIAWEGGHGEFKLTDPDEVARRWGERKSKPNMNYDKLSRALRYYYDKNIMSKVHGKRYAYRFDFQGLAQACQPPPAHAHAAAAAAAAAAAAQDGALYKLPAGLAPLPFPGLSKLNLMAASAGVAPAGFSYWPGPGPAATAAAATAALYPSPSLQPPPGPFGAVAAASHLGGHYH
Summed up: as §1

In another experiment the target is T5, SPDEF (Homo sapiens, UniProt O95238 1-335).
T5 sequence: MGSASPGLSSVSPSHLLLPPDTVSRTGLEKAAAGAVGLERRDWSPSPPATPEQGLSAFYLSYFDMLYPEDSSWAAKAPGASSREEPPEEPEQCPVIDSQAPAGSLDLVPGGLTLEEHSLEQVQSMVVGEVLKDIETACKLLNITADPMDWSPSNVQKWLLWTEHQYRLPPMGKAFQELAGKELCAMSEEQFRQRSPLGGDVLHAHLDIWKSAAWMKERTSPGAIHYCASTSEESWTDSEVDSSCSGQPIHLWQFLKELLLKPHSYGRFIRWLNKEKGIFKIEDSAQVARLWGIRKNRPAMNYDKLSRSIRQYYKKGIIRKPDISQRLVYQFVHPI
Summed up: as §1

Another experiment addresses T6, ELF5 (Homo sapiens, UniProt Q9UKW6-2 1-255).
T6 sequence: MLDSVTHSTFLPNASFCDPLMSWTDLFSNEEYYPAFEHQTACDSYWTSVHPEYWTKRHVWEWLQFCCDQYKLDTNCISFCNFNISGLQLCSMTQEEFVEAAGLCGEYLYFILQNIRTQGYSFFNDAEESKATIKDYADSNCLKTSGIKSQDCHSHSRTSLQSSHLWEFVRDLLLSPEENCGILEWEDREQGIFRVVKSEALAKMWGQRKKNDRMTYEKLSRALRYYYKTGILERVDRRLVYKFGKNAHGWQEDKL
The essentials: as §1

The target of a further experiment is T7, ETV3 (Homo sapiens, UniProt P41162-2 1-143).
T7 sequence: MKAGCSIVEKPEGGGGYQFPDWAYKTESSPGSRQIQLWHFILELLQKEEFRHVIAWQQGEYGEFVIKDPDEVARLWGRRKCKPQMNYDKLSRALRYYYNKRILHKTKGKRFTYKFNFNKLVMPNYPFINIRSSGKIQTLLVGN
Summed up:
as §1

The target of another experiment is T8, GABPA (Homo sapiens, UniProt Q06546 1-454).
T8 sequence: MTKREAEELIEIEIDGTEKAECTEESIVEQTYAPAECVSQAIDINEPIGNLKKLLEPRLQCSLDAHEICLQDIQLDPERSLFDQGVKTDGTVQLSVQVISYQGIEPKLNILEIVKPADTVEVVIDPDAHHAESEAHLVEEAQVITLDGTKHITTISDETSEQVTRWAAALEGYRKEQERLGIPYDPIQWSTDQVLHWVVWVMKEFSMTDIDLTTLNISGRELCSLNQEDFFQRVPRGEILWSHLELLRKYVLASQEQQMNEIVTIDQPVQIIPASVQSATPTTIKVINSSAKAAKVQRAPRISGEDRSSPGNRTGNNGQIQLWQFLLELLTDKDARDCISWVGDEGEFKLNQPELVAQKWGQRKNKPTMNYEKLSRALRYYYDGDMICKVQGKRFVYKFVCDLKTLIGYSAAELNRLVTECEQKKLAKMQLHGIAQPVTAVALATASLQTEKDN
Summed up: as §1

Another experiment has as its target T9, ELF3 (Homo sapiens, UniProt P78545 1-371).
T9 sequence: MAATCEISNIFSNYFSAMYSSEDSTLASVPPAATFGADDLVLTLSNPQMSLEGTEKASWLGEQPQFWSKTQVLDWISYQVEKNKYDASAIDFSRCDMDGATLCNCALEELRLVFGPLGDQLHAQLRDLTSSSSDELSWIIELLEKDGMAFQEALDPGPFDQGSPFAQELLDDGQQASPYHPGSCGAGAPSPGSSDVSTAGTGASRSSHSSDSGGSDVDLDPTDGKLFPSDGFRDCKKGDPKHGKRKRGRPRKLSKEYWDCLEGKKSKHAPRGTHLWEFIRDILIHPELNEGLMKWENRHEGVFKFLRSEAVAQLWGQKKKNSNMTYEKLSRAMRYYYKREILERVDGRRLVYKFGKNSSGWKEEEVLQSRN
Summed up:
as §1

A further experiment addresses T10, EHF (Homo sapiens, UniProt Q9NZC4 1-300).
T10 sequence: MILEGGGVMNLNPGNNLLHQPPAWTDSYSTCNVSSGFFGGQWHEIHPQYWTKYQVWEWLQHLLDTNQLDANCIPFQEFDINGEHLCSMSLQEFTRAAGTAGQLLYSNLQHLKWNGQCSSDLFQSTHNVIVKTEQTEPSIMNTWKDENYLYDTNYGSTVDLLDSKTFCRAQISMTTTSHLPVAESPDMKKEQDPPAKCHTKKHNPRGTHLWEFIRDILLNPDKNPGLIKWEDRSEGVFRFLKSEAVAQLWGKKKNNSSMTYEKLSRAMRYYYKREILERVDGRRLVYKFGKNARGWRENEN
The essentials:
as §1

For another experiment, the target named is SPI1 (Homo sapiens, UniProt P17947 1-270). The essentials: as §1

Sequence of CRX (O43186 whole entry, the tested form may be a part): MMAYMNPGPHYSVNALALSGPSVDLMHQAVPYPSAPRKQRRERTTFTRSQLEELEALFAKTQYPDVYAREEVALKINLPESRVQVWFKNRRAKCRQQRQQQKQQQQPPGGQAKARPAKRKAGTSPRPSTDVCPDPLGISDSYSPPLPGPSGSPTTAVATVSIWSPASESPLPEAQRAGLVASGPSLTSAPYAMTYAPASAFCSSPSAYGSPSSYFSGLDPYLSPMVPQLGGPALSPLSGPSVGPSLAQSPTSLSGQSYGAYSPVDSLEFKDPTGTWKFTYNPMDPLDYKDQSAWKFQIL

Turning to GCATAA, the binding signal with CRX is 1.15 fold enrichment (6-mer frequency, TF over GST control).

For the sequence AAGCCG, the binding signal with CRX is 1.42 fold enrichment (6-mer frequency, TF over GST control); with ETV7, 1.05 fold enrichment (6-mer frequency, TF over GST control).

As for GATTGG, the binding signal with ELK3 is 1.01 fold enrichment (6-mer frequency, TF over GST control); in the experiment with CRX, 1.01 fold enrichment (6-mer frequency, TF over GST control).

Regarding GGATTG, in the experiment with CRX, the binding signal was 1.12 fold enrichment (6-mer frequency, TF over GST control).

In the case of AGGATA, the binding signal with ERG is 1.06 fold enrichment (6-mer frequency, TF over GST control); in the experiment with FEV, 1.01 fold enrichment (6-mer frequency, TF over GST control); with CRX, 1.14 fold enrichment (6-mer frequency, TF over GST control); with SPDEF it was 1.31 fold enrichment (6-mer frequency, TF over GST control); with ELF5, 1.17 fold enrichment (6-mer frequency, TF over GST control); in the experiment with ETV3 it was 1.06 fold enrichment (6-mer frequency, TF over GST control).

Take CGCCGT: the binding signal with GABPA is 1.01 fold enrichment (6-mer frequency, TF over GST control).

Turning to TATCGG, in the experiment with CRX, the binding signal is 1.1 fold enrichment (6-mer frequency, TF over GST control).

Consider ACCGGT, for which the binding signal with ELF3 is 1.01 fold enrichment (6-mer frequency, TF over GST control); with SPDEF it was 1.02 fold enrichment (6-mer frequency, TF over GST control).

Consider AGTTAT, for which the binding signal in the experiment with ELK3 is 1 fold enrichment (6-mer frequency, TF over GST control); in the experiment with ELF3 it was 1.08 fold enrichment (6-mer frequency, TF over GST control).

Take ATTGGA: in the experiment with CRX, the binding signal is 1.03 fold enrichment (6-mer frequency, TF over GST control).

Consider ACAAGG, for which the binding signal is 1.04 fold enrichment (6-mer frequency, TF over GST control) with EHF; 1.02 fold enrichment (6-mer frequency, TF over GST control) with ELK3; 1.09 fold enrichment (6-mer frequency, TF over GST control) in the experiment with ELF3; 1.14 fold enrichment (6-mer frequency, TF over GST control) with ELF5.

Regarding AAGGGA, the binding signal with SPI1 was 1.07 fold enrichment (6-mer frequency, TF over GST control); with ELF3, 1.03 fold enrichment (6-mer frequency, TF over GST control).

Consider CAACAG, for which the binding signal with EHF is 1 fold enrichment (6-mer frequency, TF over GST control); in the experiment with ELK3, 1.01 fold enrichment (6-mer frequency, TF over GST control); with ELF3, 1.03 fold enrichment (6-mer frequency, TF over GST control); in the experiment with ETV3, 1.02 fold enrichment (6-mer frequency, TF over GST control).

Regarding TAAGTG, the binding signal with CRX is 1.14 fold enrichment (6-mer frequency, TF over GST control).
